Data from PubChem BioAssay (NCI).
The panel holds about 83,000 compounds, 20% with a hit somewhere; the sample as a whole holds those more often.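 The endpoint reported here, percent growth, reads 100 for growth as untreated, 0 for no net growth and -100 for all cells dead.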 Unmarked numbers belong to inactive results. Calls of active or inactive are those of the source. Rule for the calls: active = growth percent below 10; inactive = the rest.

Columns and labels:
Experiment in all cases: NCI-60 one-dose screen, 48 h (100 = growth as untreated, 0 = no growth, -100 = all killed)
HCT-15 colon = conditions: 10 µM unless noted
HT29 colon = conditions: 10 µM unless noted
SNB-75 CNS = conditions: 10 µM unless noted
U251 CNS = conditions: 10 µM unless noted
PC-3 prostate = conditions: 10 µM unless noted
UACC-62 melanoma = conditions: 10 µM unless noted
LOX IMVI melanoma = conditions: 10 µM
SK-MEL-28 melanoma = conditions: 10 µM unless noted
SNB-19 CNS = conditions: 10 µM unless noted
SK-MEL-5 melanoma = conditions: 10 µM unless noted

Row | SMILES | growth (HCT-15 colon) | growth (HT29 colon) | growth (SNB-75 CNS) | growth (U251 CNS) | growth (PC-3 prostate) | growth (UACC-62 melanoma) | growth (LOX IMVI melanoma) | growth (SK-MEL-28 melanoma) | growth (SNB-19 CNS) | growth (SK-MEL-5 melanoma)
1 | CN1CCN(c2ccc(C(=O)/C=C/c3ccc(Br)cc3)cc2)CC1 | 8.41% (active) | 6.76% (active) | 28.3% | -75.7% (active) | 34.4% | -9.44% (active) | -13.4% (active) | 37.7% |  | 
2 | Cc1ccc([C@H]2C(C(=O)c3ccc(Cl)cc3)C3(N[C@@H]2c2ccccc2)C(=O)Nc2ccc(Br)cc23)cc1 (some centres not stated) | 50.8% | 7.2% (active) |  | 47.9% | 16.7% | 45.9% | 35.9% | 77.9% | 66.5% | 88%
3 | COc1cc2c(c(OC)c1OC)C(=O)CC(c1cccc(NC(=O)c3cccc([N+](=O)[O-])c3)c1)O2 (configuration not stated) | 16.9% | 34.7% | 38.1% | 49.1% | 18.6% | 13.4% |  | 41.7% |  | -6.2% (active)
4 | CC(C)CSc1nc(NCCc2c[nH]c3ccccc23)c(C#N)c(-c2ccccc2)n1 | 22.6% | 4.54% (active) | 82.8% |  | 17.8% | 77.3% | 33.3% | 87.3% |  | 27.3%
5 | COc1ccc(C(=O)/C=C/c2ccc(OCc3ccc(F)cc3)c(OC)c2)cc1OC | 10.2% | 10.7% | -15% (active) | 10.1% | 24% | 18.8% |  | 46.8% |  | 17.8%
6 | NS(=O)(=O)c1ccc(N=Nc2c(O)n(CC(=O)Nc3ccccc3)c3ccccc23)cc1 | 16% | 2.37% (active) | 42.2% | -15.1% (active) | 20.8% | 22.1% |  | -2.1% (active) |  | 24.6%
7 | COc1ccc(-c2ccnc(SCc3cc4cc(OC)ccc4[nH]c3=O)n2)cc1 | 10.5% | 19.9% |  | 22.7% | 23.8% | 16.4% | 18.7% | 36.5% | 36.3% | -3.59% (active)
8 | C=C1CC[C@@H]2[C@]3(C)COC(c4cn(-c5ccccc5)nc4-c4ccccc4)O[C@@H]3CC[C@@]2(C)[C@@H]1C/C=C1/C(=O)OC[C@H]1O (some centres not stated) | -87% (active) | -70.4% (active) | -18.8% (active) | -88.5% (active) | -26.8% (active) | -93.8% (active) |  | -84.2% (active) |  | -100% (active)
9 | O=C(C1=CNC(=S)NC1c1ccc(O)cc1)c1cc2ccccc2oc1=O (configuration not stated) | 104% | 106% |  | 102% | 86.7% | 95.8% | 91.5% | 118% | 97.7% | 101%
10 | Brc1ccc(N/N=C/c2c[nH]c3ccc(Br)cc23)nc1 | -61.8% (active) | -80.1% (active) |  | -63.5% (active) | -29.6% (active) | -57% (active) | -100% (active) | -50.7% (active) | 4.49% (active) | -87% (active)
11 | C=C1CC[C@@H]2[C@]3(C)COC(c4cn[nH]c4-c4ccccc4)O[C@@H]3CC[C@@]2(C)[C@@H]1C/C=C1/C(=O)OCC1O (some centres not stated) | -81% (active) | -79% (active) | 105% | -18.6% (active) | 33.3% | -12.7% (active) |  | -55.2% (active) |  | -77.2% (active)
12 | NC(=S)Nc1cccc(NC(N)=S)c1 | 95.1% | 113% | 97.6% | 88.8% |  | 70.5% |  | 104% |  | 91.4%
13 | CC12CC[C@@H]3[C@]4(C)COC(c5cn[nH]c5-c5cccc(Br)c5)O[C@@H]4CC[C@@]3(C)[C@@H]1CC(C1=CCOC1=O)O2 (some centres not stated) | 23.3% | 23.2% |  | 32.1% | 12.9% | 20.9% | -8.01% (active) | 34% | 51.2% | 3.56% (active)
14 | O=C(/C=C/c1cccc(OCc2ccccc2)c1)c1nc2ccccc2[nH]1 | -75.5% (active) | -45.7% (active) | 66.8% |  | 25.9% | 56% |  | 94.9% |  | 72.1%
15 | CCCSc1nc(NCCc2c[nH]c3ccccc23)c(C#N)c(-c2ccccc2)n1 | 27.3% | 30.3% | 87.7% |  | 35% | 76.3% | 53.3% | 97.4% |  | 41.6%
16 | O=C(COc1ccc(NC(=O)Nc2ccc(Cl)c(Cl)c2)cc1)N=Nc1c(O)[nH]c2ccc(Cl)cc12 | 30.6% | -30.1% (active) | -37.6% (active) | -84.5% (active) | -2.39% (active) | -33.1% (active) |  | -81.4% (active) |  | -83.8% (active)
17 | CN(C)CCn1c2ccccc2c2nc3cc4ccccc4cc3nc21 | -35.8% (active) | -50.4% (active) | 43% |  | 3.43% (active) | 57.2% |  | -80.1% (active) |  | 14.6%
18 | CC(C)CSc1nc(NCCc2c[nH]c3ccccc23)c(C#N)c(-c2ccc(Cl)cc2)n1 | 29.8% | 15.1% | 77.3% |  | 23.1% | 74.1% | 22.5% | 72.1% |  | 30%
19 | COc1c(F)ccc(C(=O)Nc2ccc3nc(NC(=O)C4CCCN(S(=O)(=O)c5ccc(C#N)cc5)C4)sc3c2)c1F (configuration not stated) | 90.1% | 85.8% |  | 89.3% | 81.9% | 78.7% | 95.4% | 105% | 100% | 82.5%
20 | CCN(CC)CCOc1ccc(Nc2ncc3cc(-c4ccc(O)c(C#N)c4)c(=O)n(C)c3n2)cc1 | 86.2% | -58.4% (active) |  | -61.2% (active) | 69.5% | 92.1% | 47% | 79.8% | 108% | 43.8%
21 | COc1c(F)ccc(C(=O)Nc2ccc3nc(NC(=O)C4CCCN(S(=O)(=O)c5cccc(Br)c5)C4)sc3c2)c1F (configuration not stated) | 80.8% | 85.7% |  | 75% | 57.8% | 80.8% | 85% | 97.8% | 82.7% | 89.4%
22 | C=C1CCC2C3(C)COC(c4ccco4)OC3CCC2(C)C1CC(Sc1ccccc1)C1=CCOC1=O (configuration not stated) | 3.97% (active) | 8.59% (active) |  | 31.9% | 50.2% | 30.2% | -96.1% (active) | 56.1% | 86.2% | 63.4%
23 | COc1ccc2[nH]c(O)c(N=NC(=O)Cn3c(-c4ccccc4)nc4cc(C)ccc43)c2c1 | 3.08% (active) | -1.1% (active) |  | 32.4% | 21.5% | 6.74% (active) | 38.3% | -23.6% (active) | 59.2% | -23.8% (active)
24 | CCCn1cc(-c2nc(Nc3ccc(C(=O)NCCCCNc4cccc5c4C(=O)N(C4CCC(=O)NC4=O)C5=O)cc3)nc3[nH]ccc23)cn1 (configuration not stated) | 40.1% | 28.1% |  | 54.1% | 3.62% (active) | 74.6% | 90.5% | 59.3% | 23.4% | 15.8%
25 | COc1ccc2c(c1)c(/C=N/Nc1ccc3ccccc3n1)cn2C | -44.8% (active) | -66.7% (active) |  | 7.9% (active) | 7.27% (active) | 20.6% | -97.9% (active) | -1.59% (active) | 71.3% | 23%
26 | C=C1CC[C@@H]2[C@]3(C)COC(c4cn[nH]c4-c4ccc(Br)cc4)O[C@@H]3CC[C@@]2(C)[C@@H]1C/C=C1/C(=O)OCC1O (some centres not stated) | -62.6% (active) | 0.504% (active) |  | -86.7% (active) | -44.1% (active) | -79.1% (active) | -100% (active) | -78% (active) | -36.5% (active) | -97% (active)
27 | COc1cccc(/C=C/c2nc3ccccc3c(=O)n2CC(=O)Nc2ccc(Cl)cc2)c1 | 88.3% | 64.4% |  | 27.8% | 76.3% | 95.1% | 39.8% | 99.2% | 76.3% | 101%
